High-throughput results as filed in PubChem.
PAFAH1B2 FP inh = PAFAH1B2 enzyme inhibitors, primary screen, biochemical, fluorescence polarization, human. Platelet-activating factor acetylhydrolase IB subunit alpha2 (Homo sapiens), P68402. recombinant PAFAH1B2, FP-rhodamine activity probe. inhibition, % at 3.39 µM. 340,000 tested, 1.2% active. AID 492953, 2010;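 active = inhibition above the mean of all tested compounds plus 3 SD, cut at about 24% in these data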
rCAG RNA binder = binders of r(CAG) RNA repeats, primary screen, biochemical, fluorescence. r(CAG) RNA repeat, TO-PRO-1 dye displacement fluorescence. inhibition, % at 3 µM. 370,000 tested, 1.3% active. AID 651821, 2012;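 active = inhibition above the plate cutoff, the mean of all test compounds on that plate plus 3 SD, cut at about 35% in these data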;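 note: higher means more dye released from RNA so lower well fluorescence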
PAFAH2 inh = PAFAH2 enzyme inhibitors, primary screen, biochemical, fluorescence polarization, human. Platelet-activating factor acetylhydrolase 2, cytoplasmic (Homo sapiens), Q99487. recombinant PAFAH2, FP-rhodamine activity probe. inhibition, % at 3.39 µM. 340,000 tested, 0.99% active;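 active = inhibition above the mean over all tested compounds plus 3 SD, cut at about 30% in these data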;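 note: inhibitors block probe labeling of enzyme so polarization drops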
PAFAH1B3 inh = PAFAH1B3 enzyme inhibitors, primary screen, biochemical, fluorescence polarization, human; Platelet-activating factor acetylhydrolase IB subunit alpha1 (Homo sapiens), Q15102; inhibition, % at 3.39 µM; AID 492972, 2010; 340,000 tested, 0.28% active; recombinant PAFAH1B3, FP-rhodamine probe;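 active = inhibition above the screen-wide average of all tested compounds plus 3 SD, cut at about 25% in these data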
ZTA DNA inh = counter-screen for EBNA-1 inhibitors: inhibitors of Epstein-Barr virus ZTA; AID 2234; P03206; inhibition, % at 11 µM; ZTA-DNA binding, fluorescence polarization; 320,000 tested, 0.15% active; in the data active = inhibition above about 33%
Target sequence (P03206 whole entry, looked up): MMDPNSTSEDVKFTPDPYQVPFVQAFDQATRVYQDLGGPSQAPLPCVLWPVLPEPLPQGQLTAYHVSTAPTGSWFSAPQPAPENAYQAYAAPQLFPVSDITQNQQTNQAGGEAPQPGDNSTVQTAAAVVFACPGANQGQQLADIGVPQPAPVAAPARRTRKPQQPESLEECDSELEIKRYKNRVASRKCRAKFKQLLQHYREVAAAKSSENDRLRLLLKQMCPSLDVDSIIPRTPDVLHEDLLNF
EBNA-1 inhibitor = EBNA-1 DNA-binding inhibitors, primary screen, biochemical, fluorescence polarization; inhibition, % at 14.8 µM; 300,000 tested, 0.34% active; in the data active = inhibition above about 28%
EBNA-1 inh conf = EBNA-1 DNA-binding inhibitors, retest, confirmation, biochemical, fluorescence polarization, triplicate | shares compounds with EBNA-1 inhibitor | Recombinant EBNA-1 DBD, Cy5-DNA fluorescence polarization | inhibition, % at 14.8 µM | 830 tested, 35% active;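 active = mean inhibition across replicates above a set limit taken from the earlier primary screen, cut at about 28% in these data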
ZTA counter trip = EBV Zta DNA binding inhibitors, counter-screen for EBNA-1 inhibitor project, biochemical, fluorescence polarization, triplicate; 830 tested, under 10 active; shares compounds with EBNA-1 inhibitor; Zta-ZRE DNA binding, Cy5 fluorescence polarization; inhibition, % at 11.1 µM; AID 2328, 2010;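 active = mean inhibition over triplicates above a set limit taken from the primary EBNA-1 screen, cut at about 37% in these data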;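 note: purified full length Zta protein with Cy5 labeled ZRE DNA probe; inhibitors lower polarization by freeing the labeled DNA probe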
Numbers stand for hits; 0 = inactive; - = no result given. This is a sample that favours compounds with a hit; in the whole collection about 2.9% have one here.

SMILES	PAFAH1B2 FP inh	rCAG RNA binder	PAFAH2 inh	PAFAH1B3 inh	ZTA DNA inh	EBNA-1 inhibitor	EBNA-1 inh conf	ZTA counter trip
CCCc1cn(-c2ccc3c(c2)[C@]2(CC(=O)N(C)C2c2ccccc2)C(=O)N3CC(C)C)nn1 (stereo partly specified)	-	0	-	-	-	-	-	-
Cc1ccc(NC(=O)c2sc3ncn(CC(=O)N4CCN(c5ccccn5)CC4)c(=O)c3c2C)cc1Cl	0	0	0	0	0	30.8	0	0
CN(CCNC(=O)C1CCCN(c2ncnc3c2nc2n3CCCCC2)C1)Cc1ccccc1 (stereo unspecified)	0	0	0	0	0	0	-	-
COc1ccc(C(=O)N2C(=O)c3ccc(N)cc3C2=O)cc1	0	0	0	0	0	34	0	0
COc1ccc(-c2nc(SCC(=O)Nc3nccs3)c(-c3ccc(Cl)cc3)[nH]2)cc1	0	0	0	0	0	73	32	0
COc1ccc(C(C)c2cc3c(cc2OCC(=O)O)OCO3)cc1 (stereo unspecified)	-	0	-	-	-	-	-	-
CCOC(=O)[C@]12CCCC=C1N(Cc1ccc(OC)cc1)C(=O)[C@@H]2CC(=O)N1CCC(c2ccccc2)CC1	-	0	-	-	-	-	-	-
O=C1/C(=C\c2ccc(O)cc2)SC(=S)N1c1cccnc1	0	0	0	0	0	31	0	0
COCCNC(=S)N(C)[C@H]1C[C@H]2c3[nH]c4ccccc4c3CCN2C(=O)[C@H]1[C@H](C)O	-	0	-	-	-	-	-	-
CCCCN(C(=O)c1cc(CC)c(C)s1)c1c(N)n(CC(C)C)c(=O)[nH]c1=O	0	0	0	0	0	66	0	0
O=C(c1cccc(F)c1F)N(Cc1ccccn1)CC1CCCO1 (stereo unspecified)	-	0	-	-	-	-	-	-
CCC(=O)Nc1nnc(SCC(=O)c2ccc3c(c2)Cc2ccccc2-3)s1	0	0	0	0	0	31	0	0
Cc1cccc(C)c1NC(=S)N=Nc1c(O)n(C)c2ccc(S(=O)(=O)N3CCOCC3)cc12	0	0	0	0	0	0	-	-
Cc1cc2[nH]c(=O)c(=O)[nH]c2cc1S(=O)(=O)N1CCN(c2ccccc2)CC1	0	0	0	0	0	0	-	-
O=C(NCC1OCCc2ccccc21)c1ccc(NC(=O)c2ccc(Cl)cc2Cl)cc1 (stereo unspecified)	0	0	0	0	0	70.4	46.6	0
COc1ccc(C=NNC(=O)c2ccncc2)cc1	-	0	-	-	-	-	-	-
S=C(NCC1CCCO1)NC12CC3CC(CC(C3)C1)C2 (stereo unspecified)	0	0	0	0	0	0	-	-
Cn1cc(/C=C2/SC(=O)N(CC(=O)Nc3ccc4c(c3)OCO4)C2=O)c2ccccc21	0	0	0	0	0	56	64	0
Clc1cccc(-c2ccc(/C=N/n3cnnc3)o2)c1	0	0	0	0	0	0	-	-
Cc1cc(NC(=O)CSc2nnc(NC(=O)C3CC(=O)N(c4ccccc4)C3)s2)no1 (stereo unspecified)	0	0	0	0	0	83.4	0	0
O=C(O)c1cccc(-c2nnn(Cc3ccccc3)n2)c1	0	0	0	0	0	0	-	-
Cc1ccc(C(C(=O)NCC2CCCO2)N(Cc2ccccc2F)C(=O)Cn2nnc(-c3cccs3)n2)cc1 (stereo unspecified)	0	0	0	0	0	37	0	0
COc1cc(C(=O)NC2CCCCN(C(C)C)C2=O)cc(OC)c1OC (stereo unspecified)	-	0	-	-	-	-	-	-
O=C(CCc1nc2sc3c(c2c(=O)[nH]1)CCCC3)Nc1ccccc1Cl	0	0	0	0	0	39	0	0
COC(=O)[C@]12CCCCC=C1N(Cc1ccc(OC)cc1)C(=O)[C@@H]2CC(=O)NCc1cccs1	-	0	-	-	-	-	-	-
Cc1cccc(COC(=O)Nc2ccc(NC(=O)c3ccccc3Cl)cc2)c1	0	0	0	0	0	47.8	0	0
